# In article PMC4102417:
# Tested on: murine 3T3 fibroblasts
# Test: primary screen, percent viability or growth; higher = less effect of the substance
# Method: Similarly, for measuring the cytotoxicity concentration (CC50) for 3T3 fibroblast cells, cultures were incubated with drugs for 72 hours and developed using Alamar Blue (Alamar Biosciences Inc, Sacramento, CA) as previously described.
row,SMILES,Mammalian (3T3) cell % growth at 10 uM [%]
1,C[C@H]1COC2=C1C(=O)C(=O)c1c2ccc2c1CCCC2(C)C,87
2,O=C(O)CC[N+](=O)[O-],88.6
3,Oc1ccc(O)cc1,93.9
4,COC(=O)CC1C2(C)CC34OC5(C)OC6(C7/C(=C(\OC)C(C)C)C(=O)OC(c8ccoc8)C7(C)C(OC(=O)C(C)C)C(OC)C6(O5)C13C)C(OC)C4(OC)C2OC(C)=O (centres unmarked),53.4
5,Clc1ccc(COC(Cn2ccnc2)c2ccc(Cl)cc2Cl)c(Cl)c1 (centres unmarked),100
6,O=C(CCCN1CCC2(CC1)C(=O)NCN2c1ccccc1)c1ccc(F)cc1,94.7
7,CC12CCC3C(CCC4CC(O)CCC43C)C1CCC2=O (centres unmarked),100
8,CC(C)CCC[C@@H](C)[C@H]1CC[C@H]2[C@@H]3C(=O)C=C4C[C@@H](O)CC[C@]4(C)[C@H]3CC[C@]12C,68.5
9,COc1c2c(cc3occ(-c4ccc5c(c4)OCO5)c(=O)c13)OC(C)(C)C=C2,68.2
10,C=C1CC[C@@H]2C(CC2(C)C)C(=O)CC[C@H]1O (some centres unmarked),2.6
11,O=C1C=C2C(=CCOC2O)O1 (centres unmarked),0.5
12,COc1cc(O)c(C(=O)/C=C/c2ccc(O)c(OC)c2)c(OC)c1,10.2
13,COC(=O)C1=C(C)NC(C)=C(C(=O)OCCN(C)Cc2ccccc2)C1c1cccc([N+](=O)[O-])c1 (centres unmarked),99.8
14,Cl.OC(c1cc(C(F)(F)F)nc2c(C(F)(F)F)cccc12)C1CCCCN1 (centres unmarked),94.7
15,c1ccc(-c2ccc(C(c3ccccc3)n3ccnc3)cc2)cc1 (centres unmarked),93.6
16,O=c1cc(-c2ccc(O)cc2)oc2cc(O)cc(O)c12,73.6
17,CCC1(O)C(=O)OCc2c1cc1n(c2=O)Cc2cc3cc(O)ccc3nc2-1 (centres unmarked),23.9
18,CC1=CC(=O)c2ccccc2C1=O,0.5
19,O=c1c(O)c(-c2ccc(O)c(O)c2)oc2c(O)c(O)cc(O)c12,54.6
20,CC[C@@H](C(=O)[C@@H](C)[C@@H](O)[C@H](C)CCc1ccc(C)c(O)c1C(=O)O)[C@H]1O[C@](CC)([C@H]2CC[C@](O)(CC)[C@H](C)O2)C[C@@H]1C,50.1
21,CC1(C)C(=O)C=CC2(C)C1=C(O)C(=O)C1(C)C2CCC2(C)C(c3ccoc3)CC3OC321 (centres unmarked),25.5
22,CC(=O)OC1CCC2(C)C(CC(OC(C)=O)C3(C)C2CCC2(C)C(c4ccoc4)OC(=O)C4OC423)C1(C)C (centres unmarked),96.7
23,CCCCCCc1ccc(O)cc1O.Nc1c2ccccc2nc2ccccc12,53.7

row,SMILES,Mammalian (3T3) cell % growth at 10 uM [%]
1,CN1CCC(=C2c3ccccc3Sc3ccccc32)CC1,98.5
2,OCCN1CCN(CCCN2c3ccccc3Sc3ccc(Cl)cc32)CC1,66.6
3,CCC(=O)O[C@H]1CC[C@H]2[C@@H]3CCc4cc(O)ccc4[C@H]3CC[C@]12C,100
4,CC1OC(=O)C(C(C)C)NC(=O)C(C(C)C)OC(=O)C(C(C)C)NC(=O)C(C)OC(=O)C(C(C)C)NC(=O)C(C(C)C)OC(=O)C(C(C)C)NC(=O)C(C)OC(=O)C(C(C)C)NC(=O)C(C(C)C)OC(=O)C(C(C)C)NC1=O (centres unmarked),16.4
5,CC1=CC(=O)C2C(C)(C)CCCC2(C)C1(O)CCc1ccoc1 (centres unmarked),75.8
6,CCN(CC)CCOc1ccc(C(=C(Cl)c2ccccc2)c2ccccc2)cc1,100
7,COC(=O)C1(C)CCCC2(C)c3ccc(C(C)C)cc3C(=O)CC12 (centres unmarked),91.8
8,O=c1cc(-c2ccccc2)oc2cc(O)cc(O)c12,43
9,COc1cc(OC)c2c(=O)c(OC)c(-c3ccc(OC)c(OC)c3)oc2c1,43.3
10,CN1CCCC1CCOC(C)(c1ccccc1)c1ccc(Cl)cc1 (centres unmarked),93.2
11,COC(=O)C1(C)CCCC2(C)c3ccc(O)c(C(C)C)c3CCC12 (centres unmarked),38.5
12,CCCCC(CC)CNC(=N)NC(=N)NCCCCCCNC(=N)NC(=N)NCC(CC)CCCC.Cl.Cl (centres unmarked),12.3
13,C=C1C2CCC3(C)C(c4ccoc4)OC(=O)CC13OC1CC(OC(C)=O)C(C)(C)C(CC(=O)OC)C12C (centres unmarked),84.1
14,CN1CCCC(n2nc(Cc3ccc(Cl)cc3)c3ccccc3c2=O)CC1.Cl (centres unmarked),95.1
15,CN1CCc2c(c3ccccc3n2Cc2ccccc2)C1.O=S(=O)(O)c1cccc2c(S(=O)(=O)O)cccc12,100
16,CCC1(O)CC(O)c2c(cc3c(c2O)C(=O)c2c(O)ccc(O)c2C3=O)C1C(=O)OC (centres unmarked),46.5
17,COc1c(O)cc2oc3cc(O)c(CC=C(C)C)c(O)c3c(=O)c2c1CC=C(C)C,5.5
18,CC(C)C[C@H]1C(=O)N2CCC[C@H]2[C@]2(O)O[C@](NC(=O)[C@@H]3C=C4c5cccc6[nH]c(Br)c(c56)C[C@H]4N(C)C3)(C(C)C)C(=O)N12.CS(=O)(=O)O,92.1
19,CSc1ccc2c(c1)N(CCC1CCCCN1C)c1ccccc1S2 (centres unmarked),45.7
20,CC(C)C(C)/C=C/C(C)C1CCC2C3=CC=C4CC(O)CCC4(C)C3CCC21C (centres unmarked),99.6
21,CC(C)CCCC(C)C1CCC2C3CC(=O)C4CC(O)CCC4(C)C3CCC12C (centres unmarked),100
22,COc1cc(NC(C)CCCN)c2ncccc2c1.O=P(O)(O)O.O=P(O)(O)O (centres unmarked),91.1
23,COc1ccc2[nH]cc(CCN)c2c1.Cl,24.2

row,SMILES,Mammalian (3T3) cell % growth at 10 uM [%]
1,COc1ccc(CCN2CCC(Nc3nc4ccccc4n3Cc3ccc(F)cc3)CC2)cc1,100
2,CC12C=CC(=O)C=C1CCC1C2CCC2(C)C(=O)CCC12 (centres unmarked),72.1
3,CCC1(O)CC2CN(CCc3c([nH]c4ccccc34)C(C(=O)OC)(c3cc4c(cc3OC)N(C)C3C(O)(C(=O)OC)C(OC(C)=O)C5(CC)C=CCN6CCC43C65)C2)C1.O=S(=O)(O)O (centres unmarked),36.2
4,O=C(Nc1ccc([N+](=O)[O-])cc1Cl)c1cc(Cl)ccc1O,10.5
5,O=c1cc(-c2ccccc2)oc2c(O)c(O)ccc12,72.6
6,C=CC(C)(O)CCC1C(=C)CCC2C(C)(CO)CCCC12C (centres unmarked),86.1
7,CC(=O)Oc1ccc2c(c1)CCC1C2CCC2(C)C1CC(OC(C)=O)[C@@H]2OC(C)=O (some centres unmarked),60.7
8,COc1ccc2c(c1)[nH]c1c(C)nccc12,87.2
9,COc1ccc2cc1Oc1ccc(cc1)C[C@H]1c3c(cc4c(c3Oc3cc5c(cc3OC)CCN(C)[C@@H]5C2)OCO4)CCN1C,33.1
10,CC(C)c1c(O)ccc2c1CC[C@H]1C(C)(C)CCC[C@]21C,67.4
11,CC(Cc1cccc(C(F)(F)F)c1)NCCOC(=O)c1ccccc1 (centres unmarked),96.6
12,CC1(C)C(=O)C2OC2C2(C)C1CC(O)C1(C)C2CCC2(C)C(c3ccoc3)OC(=O)C3OC321 (centres unmarked),77.3
13,NC(=O)c1cc([N+](=O)[O-])cc([N+](=O)[O-])c1,97.2
14,C=CC(C1=CC(=O)C(OC)=CC1=O)c1ccc(OC)cc1 (centres unmarked),1.2
15,CN1CCC(=C2c3ccccc3CCc3sccc32)CC1.O=C(O)CC(O)C(=O)O,86.5
16,CC(=O)[C@H]1CC[C@H]2[C@@H]3CC[C@H]4C[C@@H](O)CC[C@]4(C)[C@H]3CC[C@]12C,100
17,CCOC(=O)C1=C(COCCN)NC(C)=C(C(=O)OC)C1c1ccccc1Cl.O=S(=O)(O)c1ccccc1 (centres unmarked),100
18,C[C@@H]1[C@H](O)[C@@H](C)/C=C/C=C/C=C/C=C/C=C/C=C/C=C/[C@H](O[C@@H]2O[C@H](C)[C@@H](O)[C@H](N)[C@@H]2O)C[C@@H]2O[C@](O)(C[C@@H](O)C[C@@H](O)[C@H](O)CC[C@@H](O)C[C@@H](O)CC(=O)O[C@H]1C)C[C@H](O)[C@H]2C(=O)O,89.7
19,CNC1CCC(c2ccc(Cl)c(Cl)c2)c2ccccc21.Cl (centres unmarked),100
20,CCCCC1C(=O)N(c2ccccc2)N(c2ccc(O)cc2)C1=O (centres unmarked),72.8
21,COc1cc(O)c2c(c1)C(=O)c1cc(C)cc(O)c1C2=O,96.8
22,CO[C@H]1C[C@H](O[C@H]2[C@H](C)[C@@H](O[C@@H]3O[C@H](C)C[C@H](N(C)C)[C@H]3O)[C@@H](C)C[C@@]3(CO3)C(=O)[C@H](C)[C@@H](O)[C@@H](C)[C@@H](C)OC(=O)[C@@H]2C)O[C@@H](C)[C@@H]1O.O=P(O)(O)O,100
